Usually Inhibition stands for the change of the read-out against control, counted positive when it falls.

“And” between values parts separate entries of the source, which are not always exact repeats. Equal entries are not always repeated. Potency and affinity values are given separately.

Consider 14 molecules from ChEMBL document CHEMBL4513151, “CO-ADD screening of Institut Català d'Investigació Química (Spain) compounds”.

One experiment concerns Klebsiella pneumoniae. The settings on record: Concentration 32 ug.mL-1; ASSAY_TEST Inhibition of Bacterial Growth; detection method Absorption (OD600); MEDIA CAMHB; plate type 384well; NBS; CORNING #3640; time 18 hr.
Turning to `C=C1CC(C(=O)OC)(C(=O)OC)C[C@@H]1[C@@H](NS(=O)(=O)c1ccc(C)cc1)c1ccccc1`, the Inhibition came out at 18.19%.
For `C[C@]12CC[C@@](C)(O1)[C@H]1C=C[C@H](OC(=O)c3ccccc3)[C@H]12`, the Inhibition is 15.14%.
The same measure, in the same setting: next, `C=C1CC(COCc2ccc(OC)cc2)(COCc2ccc(OC)cc2)C[C@@H]1[C@@H](Nc1ccc(Br)cc1)c1ccccc1`: 3.98%; `C[C@]12CC[C@@](c3ccc4ccccc4c3)(O1)[C@H]1C=C[C@H](OC(=O)c3ccccc3)[C@H]12`: 30.93%; `C=C1CC2(COC(C)(C)OC2)C[C@@H]1[C@@H](Nc1ccc(Br)cc1)c1ccccc1`: 31.4%.
Regarding `C=C1CC(C(=O)OC)(C(=O)OC)C[C@@H]1[C@H](c1ccccc1)n1ccc2ccccc21`, the Inhibition is on record as 21.67%.
As to `C[C@@H]1CC(=O)C=C2C(=O)[C@@H]3[C@@H](C3(C)C)[C@]21C`, the Inhibition is on record as 18.57%.
For the molecule `C=C1CC(C(=O)OC)(C(=O)OC)C[C@@H]1[C@H](c1ccccc1)n1ccc2ccc(Cl)cc21`, the Inhibition is on record as 17.79%.
For the molecule `C=C1CC(COC)(COC)C[C@@H]1[C@@H](Nc1ccc(Br)cc1)c1ccccc1`, the Inhibition is 12.17%.
For the molecule `C[C@]12CC[C@@](C3CCCC3)(O1)[C@H]1C=C[C@H](OC(=O)c3ccccc3)[C@H]12`, the Inhibition is on record as 19.59%.
In the case of `C[C@]12CC[C@@H](O1)[C@H]1C=C[C@H](OC(=O)c3ccccc3)[C@H]12`, the Inhibition came out at 19.45%.

The next experiment deals with Candida albicans. The settings on record: 32 ug/mL.
Consider `C[C@]12CC[C@@](c3ccc(C(F)(F)F)cc3)(O1)[C@H]1C=C[C@H](OC(=O)c3ccccc3)[C@H]12`, for which the Inhibition is -0.5% and 4.46%.
Turning to `C[C@]12CC[C@@](C3CC3)(O1)[C@H]1C=C[C@H](OC(=O)c3ccccc3)[C@H]12`, the Inhibition is 3.68% and 4.72%.
Same read-out and setting: with `C[C@]12CC[C@@](c3ccccc3)(O1)[C@H]1C=C[C@H](OC(=O)c3ccccc3)[C@H]12` the figure was -1.59% and 4.39%.
In the case of `C=C1CC(C(=O)OC)(C(=O)OC)C[C@@H]1[C@@H](NS(=O)(=O)c1ccc(C)cc1)c1ccccc1`, the Inhibition came out at 0.13%.
On to `C[C@]12CC[C@@](C)(O1)[C@H]1C=C[C@H](OC(=O)c3ccccc3)[C@H]12`, for which the Inhibition worked out at 5.91%.
On the same count and under the same terms, with `C=C1CC(COCc2ccc(OC)cc2)(COCc2ccc(OC)cc2)C[C@@H]1[C@@H](Nc1ccc(Br)cc1)c1ccccc1` the figure was -6.97%; with `C[C@]12CC[C@@](c3ccc4ccccc4c3)(O1)[C@H]1C=C[C@H](OC(=O)c3ccccc3)[C@H]12`, 2.97%; with `C=C1CC2(COC(C)(C)OC2)C[C@@H]1[C@@H](Nc1ccc(Br)cc1)c1ccccc1`, 6.45%.
Regarding `C=C1CC(C(=O)OC)(C(=O)OC)C[C@@H]1[C@H](c1ccccc1)n1ccc2ccccc21`, the Inhibition was -0.58%.
Same read-out and setting: next, `C[C@@H]1CC(=O)C=C2C(=O)[C@@H]3[C@@H](C3(C)C)[C@]21C`: -0.58%; `C=C1CC(C(=O)OC)(C(=O)OC)C[C@@H]1[C@H](c1ccccc1)n1ccc2ccc(Cl)cc21`: 3.75%; `C=C1CC(COC)(COC)C[C@@H]1[C@@H](Nc1ccc(Br)cc1)c1ccccc1`: 5.3%.
With `C[C@]12CC[C@@](C3CCCC3)(O1)[C@H]1C=C[C@H](OC(=O)c3ccccc3)[C@H]12`, the Inhibition amounted to 4.96%.
As for `C[C@]12CC[C@@H](O1)[C@H]1C=C[C@H](OC(=O)c3ccccc3)[C@H]12`, the Inhibition turned out to be 6.1%.

A further experiment concerns Cryptococcus neoformans. Particulars: Concentration 32 ug.mL-1; ASSAY_TEST Inhibition of Fungal Growth; detection method Resazurin; Absorption (OD600-OD570); plate type 384well; NBS; CORNING #3640. For orientation: The colour change of resazurin is a common sign of viable cells or microbes.
On to `C=C1CC(C(=O)OC)(C(=O)OC)C[C@@H]1[C@@H](NS(=O)(=O)c1ccc(C)cc1)c1ccccc1`, for which the Inhibition is on record as -29.89%.
Regarding `C[C@]12CC[C@@](C)(O1)[C@H]1C=C[C@H](OC(=O)c3ccccc3)[C@H]12`, the Inhibition is reported as -25.36%.
`C=C1CC(COCc2ccc(OC)cc2)(COCc2ccc(OC)cc2)C[C@@H]1[C@@H](Nc1ccc(Br)cc1)c1ccccc1`: the Inhibition was -42.12%.
On the same count and under the same terms, next, `C[C@]12CC[C@@](c3ccc4ccccc4c3)(O1)[C@H]1C=C[C@H](OC(=O)c3ccccc3)[C@H]12`: -55.94%; `C=C1CC2(COC(C)(C)OC2)C[C@@H]1[C@@H](Nc1ccc(Br)cc1)c1ccccc1`: -62.96%.
Take `C=C1CC(C(=O)OC)(C(=O)OC)C[C@@H]1[C@H](c1ccccc1)n1ccc2ccccc21`: the Inhibition is reported as -68.85%.
`C[C@@H]1CC(=O)C=C2C(=O)[C@@H]3[C@@H](C3(C)C)[C@]21C`: the Inhibition is recorded as -14.72%.
Turning to `C=C1CC(C(=O)OC)(C(=O)OC)C[C@@H]1[C@H](c1ccccc1)n1ccc2ccc(Cl)cc21`, the Inhibition is reported as -67.72%.
As for `C=C1CC(COC)(COC)C[C@@H]1[C@@H](Nc1ccc(Br)cc1)c1ccccc1`, the Inhibition is -62.06%.
For the molecule `C[C@]12CC[C@@](C3CCCC3)(O1)[C@H]1C=C[C@H](OC(=O)c3ccccc3)[C@H]12`, the Inhibition is listed as -56.17%.
Still for that read-out and setting: next, `C[C@]12CC[C@@H](O1)[C@H]1C=C[C@H](OC(=O)c3ccccc3)[C@H]12`: -82.89%.
